Most compounds without a hit are left out; they make up all but 3.5% or so of the library.
LEDGF integ inh: blocks HIV-1 LEDGF/p75-dependent DNA integration; TR-FRET IN-LEDGF/p75 DNA integration, Eu/Cy5; inhibition, % at 3.7 µM; 370,000 tested, 0.64% active;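 active = inhibition above the screen-wide mean plus 3 SD, cut at about 13% in these data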;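 also: signal is the Cy5 over europium emission ratio at 671 and 618 nm; 0% = plate median of compound wells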
rCAG RNA binder: r(CAG) repeat RNA binding; TO-PRO-1 dye displacement fluorescence; inhibition, % at 3 µM; 370,000 tested, 1.3% active;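 active = inhibition above the plate cutoff, the mean of all test compounds on that plate plus 3 SD, cut at about 35% in these data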;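 also: 0% = DMSO alone and 100% = 100 µM mitoxantrone as full dye displacement; higher means more dye released from RNA so lower well fluorescence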
DNMT1 inh: inhibitors of human DNMT1; P26358; DNMT1 molecular beacon, Hinp1I cleavage, fluorescence; inhibition (reported as % activation of signal), % at 10 µM; 360,000 tested, 0.83% active; AID 588458; in the data active = inhibition above about 50%
MBD2 inh: inhibitors of human MBD2 binding to methylated oligonucleotide | Q9UBB5 | TR-FRET | inhibition, % at 4.4 µM | 370,000 tested, 0.31% active; in the data active = inhibition above about 13%
PG9 binder: binds the HIV-1 gp120 antibody PG9. TR-FRET gp120-PG9 antibody binding. 360,000 tested, 0.43% active. AID 624416. inhibition, % at 6.7 µM; in the data active = inhibition above about 8.5%
UHRF1 binding: UHRF1 methyl-DNA binding inhibition; Q96T88; UHRF1 binding to methylated oligo, TR-FRET; inhibition, % at 4.4 µM; 370,000 tested, 0.75% active; AID 687016; in the data active = inhibition above about 21%;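 also: UHRF1 SRA domain binding a hemimethylated CpG hairpin DNA probe; 0% = median of test compound wells and 100% = reference inhibitor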
* hit, by the source's call; i = inactive; . = no result given.

SMILES	LEDGF integ inh	rCAG RNA binder	DNMT1 inh	MBD2 inh	PG9 binder	UHRF1 binding
CC(C)OP(=O)(c1ccc(N(C)C)cc1)C(O)c1ccccc1F (stereo not given)	-2.2	-8.7	0.1	3.0	-1.7	2.0
COc1cc2c(cc1OC)C(=O)C(Br)CC2 (stereo not given)	.	.	83.0*	.	.	.
Cc1ccc(C)c(OCC(=O)Nc2nonc2NC(=O)COc2cc(C)ccc2C)c1	5.0	12.8	10.8	2.2	-0.1	-2.8
Cc1cc(NC(=O)NC(=O)c2ccccc2)no1	-0.3	0.0	2.4	0.4	1.2	-1.0
O=C(CC[C@H]1O[C@@H](n2cnc3c(NC(=O)c4ccccc4)ncnc32)[C@H](O)[C@@H]1O)NCc1ccco1	3.8	0.9	-0.5	6.4	-2.5	0.5
COC(=O)c1cc2c(c3c4cc(OC)ccc4n(S(=O)(=O)c4ccc(OC)cc4)c13)C(=O)N(Cc1ccco1)C2	2.1	21.4	.	4.9	0.5	1.5
C/C(CC(=O)Nc1ccc(Cl)c(C(F)(F)F)c1)=N\NC(=O)c1cc2ccccc2cc1O	-1.9	50.7*	-31.6	1.6	-1.6	-4.3
Cc1ccc2[nH]c(=O)c(CN(C(=O)c3cccs3)c3ccccc3)cc2c1	2.0	-1.8	-0.9	0.5	-3.4	2.5
Cc1ccc(C(=O)Nc2nc(C)c(C(=O)N(C)C)s2)o1	-2.9	3.6	3.8	-0.7	-0.8	-0.8
Cc1cc(C)c(S(=O)(=O)/N=C2/C=C(Sc3ncn[nH]3)C(=O)c3ccccc32)cc1C	42.0*	56.0*	16.0	-7.1	0.3	6.6
COCCNC(=O)C(c1ccc(F)cc1)N(C(=O)CCC(=O)Nc1nccs1)c1ccc(C)cc1 (stereo not given)	4.2	-7.2	-2.3	-1.2	-2.5	20.8*
CCOC(=O)[C@]12CCC=C1N(Cc1ccco1)C(=O)[C@H](CC(=O)N1CCOCC1)C2	-4.8	8.8	.	5.1	-1.3	1.8
CCc1nnc(NC(=O)c2ccc(S(=O)(=O)N(CC)CC)cc2)s1	-2.4	1.2	2.7	4.2	-0.4	0.1
Brc1ccc(-c2cnc(-c3cccs3)o2)cc1	3.0	6.7	-7.5	6.5	-0.2	21.5*
Cc1ccc(CCNS(=O)(=O)c2c(C)nc3sccn3c2=O)cc1	8.7	2.6	0.1	4.8	0.9	23.3*
C[C@H](CO)N1C[C@H](C)[C@@H](CN(C)Cc2cccc(C(=O)O)c2)OCc2cnnn2CCCC1=O	-7.0	2.5	6.2	-3.2	-0.2	-1.5
CCOC(=O)c1c(NC(C)=O)sc2c(O)c(Br)cc(Br)c12	0.4	44.1*	-9.7	-2.9	0.7	-2.1
NC(Cc1ccc(C(F)(F)F)cc1)c1csc(NC(=O)Nc2ccccc2Cl)n1 (stereo not given)	2.2	14.0	-19.9	1.4	-0.8	-1.7
CC(CCN1CCC(C(O)(c2ccccc2)c2ccccc2)CC1)Oc1ccccc1C#N (stereo not given)	2.9	1.9	.	-6.5	.	0.2
Cc1cc(C)cc(-n2nnc(C(=O)NCc3ccccc3)c2N)c1	-0.3	-3.1	-2.2	-3.2	-1.2	-1.2
CC(=O)Nc1ccc(O)c(-c2nc3ccccc3s2)c1	-4.7	13.0	-6.1	1.1	2.4	38.9*
CC1=C(C#N)C(=O)NC(=O)/C1=C/c1ccc(-c2ccc(S(N)(=O)=O)cc2)o1	1.4	4.6	-5.4	20.5*	-2.7	0.6
COc1cccc(-c2nnc(NC(=O)c3ccc(S(=O)(=O)N4CCOCC4)cc3)o2)c1	.	.	-0.8	.	.	.
CCc1nnc(NS(=O)(=O)c2ccc(NCc3ccccc3O)cc2)s1	-1.9	14.7	0.0	4.3	2.0	-1.1
O=C(CSc1nc2scc(-c3ccco3)c2c(=O)n1-c1ccccc1)N1CCOCC1	2.1	5.6	0.8	3.0	7.3	-3.1
SMILES	LEDGF integ inh	rCAG RNA binder	DNMT1 inh	MBD2 inh	PG9 binder	UHRF1 binding
Cc1ccccc1C(=O)N=c1ccn(-c2nc3ccccc3nc2NS(=O)(=O)c2ccc(F)cc2)cc1	-3.1	1.8	0.4	2.3	-5.2	20.9*
CCC1(c2ccc(F)cc2)NC(=O)N(CC(=O)Nc2cc(C)on2)C1=O (stereo not given)	0.6	0.8	-2.4	-0.4	-1.9	-0.8
CC(C)c1noc2ncc(C(=O)c3cc(Cl)cc(Cl)c3O)cc12	1.2	46.8*	1.3	-6.7	1.0	-5.5
COc1ccc(C(=O)OCC(=O)c2ccc(C3CCCCC3)cc2)cc1	0.8	1.7	2.7	3.5	-3.0	0.6
CCc1nc2ccc(C(=O)N3CCN(C(C)=O)CC3)cn2c1N(CC)C(C)=O	0.3	2.7	1.6	-1.8	-1.0	-1.2
Cc1ccc(-n2c(SCC(=O)Nc3ccccc3-c3ccccc3)nnc2-c2ccco2)cc1	0.4	1.2	.	1.6	.	0.2
Cc1ccc(C(C)C)cc1OCC(=O)Nc1nnc(C2CC2)s1	1.2	2.6	6.1	4.4	-0.1	26.8*
CN(C)CCCNC(=O)c1cc2sc3ccccc3c2s1	-0.3	-3.4	0.2	-5.0	-0.3	-8.7
CC(C)Cc1nnc(NC(=O)CCc2c[nH]c3ccccc23)s1	-1.6	-0.7	0.2	10.5	-0.3	25.1*
CCc1nnc(NC(=O)CSc2sc3c(O)cc(=O)[nH]c3c2C#N)s1	12.5	56.7*	82.9*	13.2*	-1.1	35.3*
Cc1ccc(S(=O)(=O)N2[C@@H](c3cccc(C)c3)C(C(=O)O)=C[C@H]2C(C)(C)C)cc1	1.7	27.5	1.6	-2.0	1.8	-2.4
CCOC(=O)CSc1nc(N)c(C#N)c(-c2ccc(OCC)cc2)c1C#N	0.2	2.9	-2.0	-0.5	11.5*	-0.3
COc1ccc(C)cc1NS(=O)(=O)c1ccccc1	-1.0	0.1	-2.8	6.2	0.1	18.3
Nc1c(C(=O)Nc2ccccc2)sc2nc(-c3ccco3)ccc12	9.4	34.6*	-22.3	-7.1	4.1	-2.5
Cc1ccc(NC(=O)c2ccc(OC(=O)CCN3C(=O)c4ccccc4C3=O)cc2)cc1	1.1	3.6	50.2*	0.4	-0.8	0.7
Cc1ccc(S(=O)(=O)NC(=O)Nc2ccc(N(C)C)cc2)cc1	26.5*	8.1	-10.6	-2.5	-110.6	4.1
C1=C[C@H]2CCCN3CC[C@@H]([C@@H]2[C@]32CO2)[C@H]1CCOCc1ccccc1	-1.2	5.8	.	-3.7	-0.1	-4.4
Cc1nn(-c2ccc(Cl)cc2)c(Cl)c1/C=N/NC(=O)c1ccc(NS(=O)(=O)c2cccs2)cc1	4.1	61.6*	-11.4	-7.0	-1.7	-6.7
O=S(=O)(c1ccc2nc(N3CCN(c4ccccc4)CC3)ccc2c1)N1CCCCC1	-3.7	0.6	14.5	2.1	-0.1	21.7*
CCC1=NN2C(=N)/C(=C\c3cccn3-c3ccc(C)cc3C)C(=O)N=C2S1	1.3	30.9	7.3	1.4	-0.7	30.0*
